Apoferritin bind: binds horse apoferritin like a general anesthetic; P02791; apoferritin/1-aminoanthracene competitive binding, fluorescence; Potency, µM (doses to about 77.5 µM), for inactives: at the highest dose activity change, negative = displacement, actives largely listed as inhibitors; 350,000 tested, 0.074% active; AID 485281; note: % is set by controls: 0 for no effect and ±100 for the full control effect; nearly all actives have a fitted effect of over 20% in size
Target sequence (P02791 2-175 limits assumed): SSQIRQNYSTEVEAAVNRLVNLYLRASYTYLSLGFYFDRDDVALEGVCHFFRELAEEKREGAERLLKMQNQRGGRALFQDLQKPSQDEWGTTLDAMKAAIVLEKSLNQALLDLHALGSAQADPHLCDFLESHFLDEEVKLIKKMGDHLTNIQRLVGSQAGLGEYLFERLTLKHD
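Concentration-response curves derived by four-parameter Hill fitting of normalized fluorescence, where compounds displaced 1-AMA from 10 uM horse apoferritin following a brief 10 min room-temperature incubation; propofol titration acted as positive control.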
ATXN viability: viability counter-screen for ATXN expression inhibitors. S2 cells (HEK-293 line with an ATXN2-luciferase reporter) viability, CellTiter-Fluor protease fluorescence, 24 h. Potency, µM (top dose mostly 56.7 µM), usual class: cytotoxic. 400,000 tested, 0.49% active; note: nearly all actives have a fitted effect of over 40% in size
HepG2 tox-1: kills HepG2 cells in TGF-b inhibitor counter-screen. Potency, µM (series often up to 46.1 µM), without a hit: top-dose activity change, negative = cytotoxicity, actives largely listed as cytotoxic. 410,000 tested, 0.76% active. HepG2 CAGA-GFP viability, ATP luminescence, 18 h
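CellTiter-Glo luminescence gave cytotoxicity after 18 hours at 37 degrees C. The cells were HepG2 CAGA-GFP in 1% FBS DMEM, stimulated with 500 pg/mL TGF-beta after compound addition. %Activity was normalised to no-cell wells (complete cell-killing) and DMSO (no toxicity), and curves were fitted and classified.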
ATXN2 expr inh: ATXN2 expression inhibition. HEK-293 ATXN2-luciferase reporter, luminescence, 24 h. Potency, µM (highest dose often 57 µM), for the others: top-dose activity change, negative = inhibition, hits mostly inhibitors. 360,000 tested, 0.72% active. AID 1745845; note: % is set by controls: 0 for no effect and ±100 for the full control effect; nearly all actives have a fitted effect of over 55% in size
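ATXN2-luciferase reporter cells (luciferase flanked by upstream and downstream ATXN2 gene portions) were treated 24 h at 37 °C with compounds at up to 57 uM. SteadyGlo luminescence gave expression; GF-AFC fluorescence gave viability.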
TGFb SMAD3 inh: inhibitors of TGF-b signaling | HepG2 CAGA-GFP TGF-b/SMAD3 reporter, GFP fluorescence, 18 h; TGF-beta stimulated, 500 pg/mL final | Potency, µM (series often up to 46.1 µM), without a hit: top-dose activity, negative = inhibition, most hits filed as inhibitors | 410,000 tested, 1.2% active | AID 588855; note: % is set by controls: 0 for no effect and ±100 for the full control effect; nearly all actives have a fitted effect of over 65% in size
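Read-out: total well GFP (ex488/em500-530) summed from mean per-cell fluorescence. Cells: HEPG2 CAGA-GFP, 1% FBS DMEM, 18 h at 37 degrees C with 500 pg/mL final TGF-beta. Unstimulated wells served as the full-inhibition control; stimulated DMSO wells = 0%.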
TGFb confirm: confirmation of TGF-b signaling inhibitors in HepG2 reporter cells; Potency, µM (top dose mostly 46.1 µM), for the others: at the top dose activity, negative = inhibition, most hits filed as inhibitors; shares compounds with TGFb SMAD3 inh; AID 720534; HepG2 CAGA-GFP TGF-b reporter, GFP fluorescence, 18 h; cells stimulated with TGF-beta, 500 pg/mL; 1,600 tested, 63% active; note: % is set by controls: 0 for no effect and ±100 for the full control effect; nearly all actives have a fitted effect of over 65% in size
HepG2 tox-2: HepG2 cytotoxicity, TGF-b inhibitor counterscreen. Potency, µM (top dose mostly 46.1 µM), without a hit: at the highest dose activity, negative = cytotoxicity, hits mostly inhibitors. shares compounds with TGFb SMAD3 inh. HepG2 CAGA-GFP viability, ATP luminescence, 18 h; cells stimulated with TGF-beta, 500 pg/mL. 1,600 tested, 27% active; note: % is set by controls: 0 for no effect and ±100 for the full control effect; nearly all actives have a fitted effect of over 70% in size
TGFb CCL64 inh: orthogonal confirmation of TGF-b inhibitors in CCL64 cells. Potency, µM (highest dose often 46.1 µM), for inactives: at the highest dose activity, negative = inhibition, most hits filed as inhibitors. 1,600 tested, 41% active. shares compounds with TGFb SMAD3 inh. CCL64 CAGA-GFP reporter, TGF-b stimulated, GFP fluorescence, 18 h; note: nearly all actives have a fitted effect of over 65% in size
TGFb COP inh: blocks TGF-b signaling in HepG2 COP reporter; shares compounds with TGFb SMAD3 inh; HepG2 COP-GFP TGF-b reporter, GFP fluorescence, 18 h; cells stimulated by added recombinant TGF-beta; Potency, µM (top dose mostly 46.1 µM), for inactives: at the highest dose activity, negative = inhibition, most hits filed as inhibitors; 1,600 tested, 3% active; AID 720537; note: nearly all actives have a fitted effect of over 70% in size
Starred values were filed as active, the others as inactive; i = inactive; ? = inconclusive; . = not tested or not shown. Rows were chosen to be rich in hits. Some 2.4% of all compounds tested hit in one or more screens of this group. Calls come from the whole dose curve; as a rule, active = well fitted curve in the direction sought with a large enough effect; inconclusive = small, poorly fitted or top-dose-only effect, or another doubt; inactive = no such curve, though single readings can be large; an effect the other way counts as inactive or inconclusive. Potency is the fitted concentration of half-maximal effect.

SMILES | Apoferritin bind | ATXN viability | HepG2 tox-1 | ATXN2 expr inh | TGFb SMAD3 inh | TGFb confirm | HepG2 tox-2 | TGFb CCL64 inh | TGFb COP inh
Cc1ccc(Cc2c(-c3ccc(Cl)cc3)nc3cc(C)c(Br)c(C)n23)cc1 | . | i | -21% | 5% | 11µM* | 21µM* | -24% | -18% | -7%
COc1ccc(-c2nc3cnccn3c2Nc2ccc(C)cc2)cc1 | -2% | ? | -2% | -26% | ? | . | . | . | .
COC(=O)c1c(N)n(CCCN2CCOCC2)c2nc3ccccc3nc12 | 595% | i | -2% | -9% | 0% | . | . | . | .
C=C[C@@H]1c2cc(C)ccc2N(S(=O)(=O)c2ccc(C)cc2)[C@H](c2ccc(C(C)(F)F)cc2)C1(C#N)C#N | . | . | -6% | . | -12% | . | . | . | .
COc1ccc(-c2cn3nc(C)c(C)nc3n2)cc1OC | . | i | 15% | 28% | 4% | . | . | . | .
O=C1C(Cl)=C(Nc2ccc3cn[nH]c3c2)C(=O)c2ccccc21 | 0% | 14µM* | 1.1µM* | 20µM* | 0.63µM* | 1.6µM* | 3.3µM* | 4.6µM* | 6.5µM*
O=C(C1=C[C@@H](C2CCCCC2)C[C@@H](OCc2ccc(CO)cc2)O1)N1CCN(Cc2ccc3c(c2)OCO3)CC1 | 64% | ? | 7% | ? | 11µM* | 21µM* | -28% | ? | 55%
O=C1OCCN1C(=O)[C@H]1[C@H](c2ccccc2)C(c2cccc(Cl)c2)=NN1c1ccc(Br)cc1 | 757% | . | -15% | -1% | ? | ? | -17% | 23% | 3%
O=C(N/N=C/c1cc(Cl)ccc1O)c1ccccc1Br | ? | i | -29% | 3.2µM* | ? | ? | ? | ? | -2%
Cc1cc(Nc2cccc(Cl)c2)nc2ccc(NC(=O)c3cccc(N(C)C)c3)cc12 | 27% | i | -28% | -12% | -2% | . | . | . | .
CN(C)c1ccc(NC2=C(Cl)C(=O)c3ccccc3C2=O)cc1 | -14% | . | 5.6µM* | ? | 5.6µM* | 5.2µM* | 12µM* | 13µM* | ?
Nc1ncnc2c(C3OC(CO)C(O)C3O)scc12 (stereo not given) | . | ? | -86% | ? | -122% | 0.016µM* | 0.073µM* | 0.92µM* | 42%
O=C(Nc1ccccc1)Nc1ncc([N+](=O)[O-])s1 | -21% | 22µM* | -23% | ? | 3.2µM* | 13µM* | ? | 18µM* | 87%
O=C1c2ccccc2C(=O)c2c1oc(C(F)(F)F)c2C(=O)c1ccccc1 | ? | ? | 1.1µM* | ? | 1.1µM* | 4.6µM* | 4.1µM* | 4.6µM* | 3.7µM*
NC(=O)CC(NC(=O)Cc1ccc(Br)cc1)c1ccc(N2CCN(c3ccccn3)CC2)c([N+](=O)[O-])c1 (stereo not given) | -21% | ? | -58% | ? | 7.9µM* | ? | ? | 0% | 0%
Cc1ccccc1/C=C/C(=O)c1ccc([N+](=O)[O-])o1 | . | 13µM* | -113% | 13µM* | 3.2µM* | 3.3µM* | 6.5µM* | 4.1µM* | ?
